Bioassay records from PubChem.
An excerpt weighted towards active compounds, which were near 1.6% of everything screened.
KCNQ2 inh: inhibitors of rat KCNQ2 potassium channel; 310,000 compounds, 1.1% hits; B-score at 10 µM; O88943; AID 2156; CHO-K1 KCNQ2, FluxOR thallium flux, 20 min; hits give low values;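 active = fluorescence ratio B-score at most minus 3 library SDs, with starting brightness B-score within 2 library SDs, cut at about -5.5 in these data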
Target sequence (O88943 whole entry, looked up): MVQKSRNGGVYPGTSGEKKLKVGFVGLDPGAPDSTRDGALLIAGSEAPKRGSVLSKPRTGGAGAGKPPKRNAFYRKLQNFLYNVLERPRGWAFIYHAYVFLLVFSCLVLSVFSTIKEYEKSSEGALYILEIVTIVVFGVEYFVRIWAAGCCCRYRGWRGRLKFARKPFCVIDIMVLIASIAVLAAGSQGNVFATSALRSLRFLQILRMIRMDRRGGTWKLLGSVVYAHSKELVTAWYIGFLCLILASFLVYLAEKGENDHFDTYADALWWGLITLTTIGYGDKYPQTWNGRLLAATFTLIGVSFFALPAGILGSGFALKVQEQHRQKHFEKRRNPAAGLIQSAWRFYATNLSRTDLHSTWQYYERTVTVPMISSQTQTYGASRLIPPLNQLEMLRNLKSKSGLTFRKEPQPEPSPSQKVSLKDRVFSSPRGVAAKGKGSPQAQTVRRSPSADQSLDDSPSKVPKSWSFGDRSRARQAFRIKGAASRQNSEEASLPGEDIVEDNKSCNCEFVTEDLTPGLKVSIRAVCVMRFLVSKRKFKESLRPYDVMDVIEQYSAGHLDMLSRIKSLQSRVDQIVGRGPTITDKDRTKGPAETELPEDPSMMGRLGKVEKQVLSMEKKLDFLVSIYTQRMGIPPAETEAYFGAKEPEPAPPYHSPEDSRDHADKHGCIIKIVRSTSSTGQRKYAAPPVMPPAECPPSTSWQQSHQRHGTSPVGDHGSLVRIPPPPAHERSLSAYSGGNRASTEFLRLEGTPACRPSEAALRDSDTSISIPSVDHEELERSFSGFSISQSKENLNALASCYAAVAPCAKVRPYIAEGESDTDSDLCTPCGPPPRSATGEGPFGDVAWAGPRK
KCNQ2 enhance: KCNQ2 (rat) channel potentiation | CHO-K1 KCNQ2, FluxOR thallium flux fluorescence; hits give high values | 310,000 compounds, 0.54% hits | O88943 | AID 2239 | B-score at 10 µM;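 active = fluorescence ratio B-score at least 3 SD of library B-scores, with initial fluorescence B-score within 3 of them, cut at about 5.3 in these data; same plate scores as AID 2156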;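 note: B-score of peak minus minimum over baseline fluorescence ratio after K+ and Tl+ stimulus; positive B-score means potentiation of KCNQ2 with more thallium influx and brighter signal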
KCNQ2 block conf: confirmation of rat KCNQ2 potassium channel inhibitors; 1,000 compounds, 57% hits; activity change, negative = inhibition, % at 10 µM; KCNQ2-expressing cells, thallium flux, inhibition; hits give low values; shares compounds with KCNQ2 inh;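 note: 0% = vehicle wells and values are ratio percent relative to vehicle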
KCNQ1 spec: human KCNQ1 activity in KCNQ2 inhibitor specificity screen; shares compounds with KCNQ2 inh; KCNQ1-expressing cells, FluxOR thallium flux fluorescence; hits give low values; activity change, negative = inhibition, % at 10 µM; 1,000 compounds, 15% hits;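 active = activity change at least 3 SD of negative controls below their mean in both duplicate wells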;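 note: CHO cells stably transfected with KCNQ1 and depolarized by potassium stimulus; peak minus minimum fluorescence over baseline after thallium addition; 0% = vehicle negative control and -100% = blank without thallium stimulus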
CHO parental ctr: activity in parental CHO cells lacking KCNQ2; shares compounds with KCNQ2 inh; thallium flux counter-screen; hits give low values; activity change, % at 10 µM; 1,000 compounds, 14% hits;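 note: 0% = vehicle negative controls with stimulus buffer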
KCNQ2 patch conf: rat KCNQ2 inhibition confirmed by electrophysiology | shares compounds with KCNQ2 inh | KCNQ2-expressing cells, automated patch clamp current | calls only at 10 µM | 550 compounds, 49% hits
The depositor's hits bear a star; i = inactive; · = no result given; + = active, no number. Unless noted, the rule behind the calls is not given here.

SMILES | KCNQ2 inh | KCNQ2 enhance | KCNQ2 block conf | KCNQ1 spec | CHO parental ctr | others
CCc1ccc(N(CC(=O)NC(C)C)C(=O)CCC(=O)Nc2nccs2)cc1 | i | 0.02 | · | · | ·
COc1cc(C(C(=O)NC2CCCC2)N(C(=O)c2snc(C(N)=O)c2N)c2ccccc2)cc(OC)c1OC (centres undefined) | i | 0.81 | · | · | ·
CCOc1cc2[nH]c(=S)n(CCOC)c(=O)c2cc1OCC | i | 0.16 | · | · | ·
COc1ccc2oc(C(=O)OCC(=O)NCCc3ccccc3)c(C)c2c1 | i | 0.22 | · | · | ·
CCC1CN(C)C2Cc3c([nH]c4ccccc34)C(=O)CC1C2C(=O)OC (centres undefined) | i | · | · | · | ·
CCOC(=O)c1cnc2ccc(C)cc2c1Sc1ccccc1 | -7.1* | -7.1 | -28%* | i | i | KCNQ2 patch conf=+
Cc1ccccc1OCC(=O)Nc1cc(Cl)ccc1Oc1ccccc1 | -7.4* | -7.4 | -26%* | i | i | KCNQ2 patch conf=i
Cc1cc2cccc(C)c2nc1SCC(=O)NCC1CCCO1 (centres undefined) | i | 0.98 | · | · | ·
CCN1CCN(c2cc(N3CCc4ccccc4C3)c(F)cc2[N+](=O)[O-])CC1 | -6.9* | -6.9 | -29%* | i | i
Cc1ccc(NC(=O)N2N=C(c3ccc(F)cc3)CC2c2ccc(F)cc2)cc1 (centres undefined) | -7.9* | -7.9 | i | i | i
CCN1CC(CN(C)Cc2cn(-c3cccc(C)c3)nc2-c2cccc(F)c2)CC1=O (centres undefined) | i | · | · | · | ·
COc1ccc(/C=N/NC(=O)c2ccc(N(C)S(=O)(=O)c3ccccc3)cc2)cc1OC | i | · | · | · | ·
Cc1ccc(C2=NN(CC(=O)NCCN(CC(C)C)CC(C)C)C(=O)CC2)cc1 | i | · | · | · | ·
COc1cccc(-c2nc(CS(=O)(=O)CC(=O)NC3CCCc4ccccc43)c(C)o2)c1 (centres undefined) | -10* | -10 | -32%* | i | i | KCNQ2 patch conf=+
CCCN(CCC)C(=O)Cc1coc2ccc3ccccc3c12 | -7.3* | -7.3 | i | i | i
COc1cccc(CNc2ccc3[nH]c(=O)[nH]c3c2)c1OCc1ccccc1Cl | i | 2.1 | · | · | ·
Cc1ccccc1OCC(=O)N1N=C(C(F)(F)F)CC1(O)C(C)(C)C (centres undefined) | -8.2* | -8.2 | i | i | i
Cn1c(NCc2c(O)ccc3ccccc23)nc2ccccc21 | i | · | · | · | ·
O=C(NCC(c1ccco1)N1CCc2ccccc21)c1ccccc1F (centres undefined) | i | · | · | · | ·
CCO[C@@H]1OC(C(=O)NCc2nc3ccccc3[nH]2)=C[C@H](c2ccc(C(F)(F)F)cc2)[C@H]1CCCO | i | · | · | · | ·
CC1=Nc2ccccc2/C1=C/c1sc(=N)n(-c2nccs2)c1O | -9.9* | -9.9 | -52%* | -62%* | -57%* | KCNQ2 patch conf=i
C[C@@H]1C=C(C(=O)N2CCN(Cc3ccccc3)CC2)O[C@H](OCc2ccc(CO)cc2)C1 | i | · | · | · | ·
CCn1c(SCC(=O)Nc2cccc(OC)c2)nc2c(c1=O)SCC2 | i | 1.8 | · | · | ·
Cc1cc(C)c(S(=O)(=O)NCc2ccccn2)cc1C | i | · | · | · | ·
CCc1ccc(-c2nc(CSCC(=O)N3CCN(c4ccccn4)CC3)c(C)o2)cc1 | -10* | -10 | -38%* | -40%* | -32%* | KCNQ2 patch conf=i
SMILES | KCNQ2 inh | KCNQ2 enhance | KCNQ2 block conf | KCNQ1 spec | CHO parental ctr | others
Cc1ccc(C(CCN(Cc2ccccc2)C(=O)c2ccco2)c2ccco2)cc1 (centres undefined) | -8* | -8 | -27%* | i | i | KCNQ2 patch conf=i
O=[N+]([O-])c1nn(-c2ccc3c(c2)OCCO3)n(O)c1=NC1CCCCC1 | i | 0.86 | · | · | ·
CCN(CC)CCC(=O)c1ccc(F)cc1 | -9* | -9 | -36%* | i | i | KCNQ2 patch conf=i
Cc1ccc(NC(=S)NCCc2ccccc2)c(C)c1 | i | · | · | · | ·
C=CSc1sc(Cl)c(N2CCOCC2)c1[N+](=O)[O-] | i | · | · | · | ·
CC(C)(C(=O)c1cccnc1)c1cccnc1 | i | · | · | · | ·
Cc1ccccc1NC(=S)c1ccc2ccccc2n1 | i | · | · | · | ·
CC(=O)Nc1ccc(N2C(C(C)=O)=NN(c3ccc(Cl)cc3)C2c2sccc2C)cc1 (centres undefined) | i | · | · | · | ·
COc1ccc(C(CC(=O)c2ccc(C)cc2)Nc2ccc([N+](=O)[O-])cc2)cc1 (centres undefined) | -6.9* | -6.9 | -42%* | -33%* | -26%* | KCNQ2 patch conf=i
CCOC(=O)C(Cc1ccccc1)C(=O)NCc1cccnc1 (centres undefined) | i | 0.94 | · | · | ·
O=C(NC(=S)Nc1cccnc1)c1ccccc1 | i | 0.03 | · | · | ·
